# According to PubChem BioAssay (Tox21):
# Inconclusive results are not listed. Unmarked numbers belong to inactive results. Active and inactive are the calls of the source. Calls come from the whole dose curve; as a rule, active = well fitted curve in the direction sought with a large enough effect in the repeat runs; inconclusive = weak or mixed curves; inactive = no such curve, though single readings can be large; an effect the other way counts as inactive or inconclusive.
# Tests used:
# [1] = target: Nuclear receptor subfamily 1 group I member 2 (Rattus norvegicus) (UniProt Q9R1A7); test: Rat pregnane X receptor (rPXR) activation by small molecules, qHTS assay (AID 1346983); conditions: rPXR luciferase reporter cells, One-Glo luminescence, 24 h; max activation: stronger effect = higher value; note: nearly all actives have a fitted effect of over 20% in size; note: potency is the fitted concentration of half-maximal effect
# Chain of Nuclear receptor subfamily 1 group I member 2 (Rattus norvegicus) (Q9R1A7 whole entry, looked up): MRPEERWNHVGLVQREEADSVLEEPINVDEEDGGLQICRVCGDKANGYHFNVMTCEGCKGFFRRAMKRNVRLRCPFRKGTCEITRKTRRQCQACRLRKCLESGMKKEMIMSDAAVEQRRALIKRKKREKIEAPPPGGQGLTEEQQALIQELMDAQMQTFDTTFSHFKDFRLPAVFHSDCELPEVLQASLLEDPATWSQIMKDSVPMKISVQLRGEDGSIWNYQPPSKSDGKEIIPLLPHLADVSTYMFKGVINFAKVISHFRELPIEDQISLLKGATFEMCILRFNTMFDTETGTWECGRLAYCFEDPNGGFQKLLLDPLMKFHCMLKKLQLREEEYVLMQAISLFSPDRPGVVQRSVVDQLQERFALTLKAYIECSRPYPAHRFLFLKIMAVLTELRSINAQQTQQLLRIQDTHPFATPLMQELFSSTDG
# How it was run: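 Luminescent readout (One-Glo luciferase, 30 min room temperature) followed 24 hr compound treatment at 37 C of rPXR cells plated 2,000 per well and preincubated 5hr; qHTS format with compounds delivered in DMSO.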
# [2] = target: Nuclear receptor subfamily 1 group I member 2 (Homo sapiens) (UniProt O75469); test: CYP3A4 induction through human pregnane X receptor (PXR) by small molecules, qHTS assay (AID 1346984); note: nearly all actives have a fitted effect of over 40% in size; note: potency is the fitted concentration of half-maximal effect
# How it was run: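 DPX-2 HepG2 cells carrying a PXR response element and CYP3A4-promoter luciferase construct, treated with compounds 24 hr at 37C. Then P450-Glo CYP3A4 Luciferin-IPA substrate (3uM final) for 3 hr at 37C, One-Glo added, luminescence read.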
# [3] = target: Nuclear receptor subfamily 1 group I member 2 (Homo sapiens) (UniProt O75469); test: Human pregnane X receptor (PXR) activation by small molecules, qHTS assay (AID 1346985); note: nearly all actives have a fitted effect of over 40% in size
# How it was run: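 DPX-2 cells (HepG2 co-transfected with a PXR response element and a CYP3A4-promoter luciferase construct) were seeded at 2,000 per well, rested 5 hr at 37C, then exposed to DMSO-dissolved compounds for 24 hr. Activation was read as luciferase luminescence.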
# % is set by controls: 0 for no effect and ±100 for the full control effect.
SMILES,max activation [1],Potency [2],Potency [3],Potency [1]
COc1cc2c(cc1OC)[C@@H](Cc1cc(OC)c(OC)c(OC)c1)[N+](C)(CCCOC(=O)CC/C=C/CCC(=O)OCCC[N+]1(C)CCc3cc(OC)c(OC)cc3[C@H]1Cc1cc(OC)c(OC)c(OC)c1)CC2 (some centres undefined),-6.15%,inactive,,
CC(=NCc1ccccc1)c1ccccc1O,-4.51%,inactive,inactive,
O=C1C2CC3CC1CC(O)(C3)C2,-3.68%,inactive,,
CCOC(=O)[C@H](CCc1ccccc1)N[C@@H](C)C(=O)N1[C@H](C(=O)O)C[C@H]2CCCC[C@@H]21,-1.14%,inactive,,
O=S(=O)(O)O,0.359%,,,
CCN1\C(=C/C=C/C=C/c2sc3ccccc3[n+]2CC)Sc2ccccc21,-28.2%,inactive,,
C=CC[N+]1([C@H]2C[C@H]3[C@@H]4CC[C@H]5C[C@H](O)[C@@H](N6CCOCC6)C[C@]5(C)[C@H]4CC[C@]3(C)[C@H]2OC(C)=O)CCCC1,-2.81%,inactive,,
O=C1c2ccccc2CN2C(=O)c3ccccc3CN12,-1.83%,inactive,,
O=C(O)Cc1nn(Cc2ccc(Br)cc2F)c(=O)c2ccccc12,0.657%,inactive,,
CC(C)OC(=O)Nc1ccc2nc(-c3cscn3)[nH]c2c1,,inactive,,8.91 µM (active)
COc1c(O)cc2c(c1O)[C@@H]1O[C@H](CO)[C@@H](O)[C@H](O)[C@H]1OC2=O,-0.0644%,inactive,,
CNCCC=C1c2ccccc2CCc2ccccc21,-3.34%,7.08 µM (active),,
